# Results filed as inconclusive are left out. The source made the active and inactive calls. The calls were made as follows: active = hit-call score of the fitted dose curve at least 0.9, where 1 is the maximum; inconclusive = response in the unintended direction; inactive = score below 0.9.
# Tested on: zebrafish Androgen Receptor (AR), gene 100005148
# Assay: ATG_zfAR_EcoTox2: Attagene TRANS-FACTORIAL EcoTox-2 HepG2 Assay for zebrafish Androgen Receptor (AR)
# Experimental: ATG_EcoTox2 is a cell-based, multiplexed assay created by modifying the existing Attagene TRANS-FACTORIAL system to include a panel of nuclear receptors from some or all the following species: human (Homo sapiens), african clawed frog (Xenopus laevis), rainbow trout (Oncorhynchus mykiss), japanese medaka (Oryzias latipes), and zebrafish (Danio rerio). The ECOTOX2-FACTORIAL format uses HepG2, a human liver cell line, with measurements taken at 24 hours after chemical dosing in a 24-well plate. ATG_zfAR_EcoTox2 is one of 29 assay components calculated in the ATG_EcoTox2 assay. It is designed to make measurements of mRNA induction, a form of inducible reporter, as detected with fluorescence intensity signals by Reverse transcription polymerase chain reaction (RT-PCR) and Capillary electrophoresis technology.The assay endpoint ATG_zfAR_EcoTox2 was analyzed in the positive analysis fitting direction relative to DMSO as the negative control and baseline of activity. Using a type of inducible reporter, measures of mRNA for gain-of-signal activity can be used to understand the reporter gene at the transcription factor-level as they relate to the gene AR. Furthermore, this assay endpoint can be referred to as a primary readout, because this assay has produced multiple assay endpoints where this one serves a reporter gene function. To generalize the intended target to other relatable targets, this assay endpoint is annotated to the nuclear receptor intended target family, where the subfamily is steroidal.
# Human liver HepG2 cells are transiently transfected with multiple reporter transcription units (MRTUs) in 6-well plates using FuGene 6 reagent (Roche; 3 ml FuGene/1 mg DNA). The MRTU constructs are regulated by a cis-regulating element (promoter). Each RTU expresses a GAL4-UAS that regulates the transcription of a nearby target reporter gene sequence. A major difference between the CIS and TRANS system is that in CIS activities of endogenous TFs are measured, whereas the TRANS assay evaluates changes in activities of exogenous, chimeric NR-Gal4 proteins. […] At the end of 24 hour incubation, total RNA was isolated using TriZol reagent (Invitrogen). The isolated RNA is then reverse-transcribed using oligo(dT) primer and Mo-MLV reverse transcriptase (Invitrogen) with DNAse I (Ambion) treatment for 30 min. The one-tenth of the produced cDNA was amplified by PCR using Taq DNA polymerase (Invitrogen) and two reporter sequence-specific primers. […] The fragments were purified using Qiaquick PCR columns (Qiagen), analyzed on an ABI 3130xL genetic analyzer (Applied Biosystems) with peak positions identified by using a set of X-rhodamine (ROX)-labeled MapMarker1000 molecular weight standards (BioVentures). […]
row,Compound,outcome
1,O=P(Oc1ccccc1)(Oc1ccccc1)Oc1ccccc1,inactive
2,CCCCOCN(C(=O)CCl)c1c(CC)cccc1CC,inactive
3,O=C(O)C(F)(F)C(F)(F)C(F)(F)C(F)(F)C(F)(F)C(F)(F)C(F)(F)F,inactive
4,O=S(=O)(O)C(F)(F)C(F)(F)C(F)(F)C(F)(F)C(F)(F)C(F)(F)F,inactive

# From PubChem BioAssay AID2284357 (EPA ToxCast)
